# Laboratory results as given in PubChem BioAssay (NCI).
# The panel holds about 83,000 compounds, 20% with a hit somewhere; the sample as a whole holds those more often.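 Values shown are percent growth following 48 h exposure of cells in 96-well plates to a single concentration of compound; below 10 was considered active.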 Unmarked numbers belong to inactive results. The source made the active and inactive calls.
# Legend:
# Test in all cases: NCI-60 one-dose screen, 48 h (100 = growth as untreated, 0 = no growth, -100 = all killed)
# Details in all cases: 10 µM unless noted
# HCT-15 colon = system: HCT-15 colon
# HT29 colon = system: HT29 colon
# SNB-75 CNS = system: SNB-75 CNS
# SNB-19 CNS = system: SNB-19 CNS
# U251 CNS = system: U251 CNS
# SK-MEL-5 melanoma = system: SK-MEL-5 melanoma
# UACC-62 melanoma = system: UACC-62 melanoma
# LOX IMVI melanoma = system: LOX IMVI melanoma
# SK-MEL-28 melanoma = system: SK-MEL-28 melanoma
# SK-MEL-2 melanoma = system: SK-MEL-2 melanoma
# EKVX NSCLC = system: EKVX NSCLC
# SN12C renal = system: SN12C renal
# UO-31 renal = system: UO-31 renal
# TK-10 renal = system: TK-10 renal
# ACHN renal = system: ACHN renal
# CAKI-1 renal = system: CAKI-1 renal
# A498 renal = system: A498 renal
# CCRF-CEM leukemia = system: CCRF-CEM leukemia
# MOLT-4 leukemia = system: MOLT-4 leukemia
# PC-3 prostate = system: PC-3 prostate
Structure (SMILES),growth (HCT-15 colon),growth (HT29 colon),growth (SNB-75 CNS),growth (SNB-19 CNS),growth (U251 CNS),growth (SK-MEL-5 melanoma),growth (UACC-62 melanoma),growth (LOX IMVI melanoma),growth (SK-MEL-28 melanoma),growth (SK-MEL-2 melanoma),growth (EKVX NSCLC),growth (SN12C renal),growth (UO-31 renal),growth (TK-10 renal),growth (ACHN renal),growth (CAKI-1 renal),growth (A498 renal),growth (CCRF-CEM leukemia),growth (MOLT-4 leukemia),growth (PC-3 prostate)
COc1ccc(/C=C2\COc3ccc(O)c(O)c3C2=O)cc1,-19.4% (active),42.6%,44.4%,42%,12.8%,-1.8% (active),4.68% (active),-63.9% (active),57.4%,57.4%,48%,-39.1% (active),-86.3% (active),7.43% (active),-42% (active),2.2% (active),24.4%,7.73% (active),3.83% (active),
COc1ccc2[nH]cc(-c3nc(-c4cn(C)c5c(Cl)nccc45)cs3)c2c1,0.0691% (active),9.12% (active),61.6%,79.2%,16.3%,34.5%,43.8%,21%,46%,50.9%,73.7%,62.5%,36.6%,71.1%,22.6%,60.2%,16%,22.1%,36.2%,
O=C(NCCCN1CCOCC1)c1cccc(N2C(=O)/C(=C/c3ccc(F)cc3)SC2=S)c1,99.8%,108%,62.5%,92.8%,100%,97.3%,88.4%,87.3%,104%,109%,88.5%,93.6%,70.7%,100%,87.2%,81.2%,51.6%,108%,111%,
CCCNC(=O)Oc1ccc(/C(=C(/C)Cc2ccc(OC)cc2)c2ccc(OCCCN(C)C)cc2)cc1,,25.7%,80.8%,88.8%,63.5%,86.9%,102%,73.4%,94.1%,96.5%,85.7%,84%,60.6%,88.3%,99.4%,101%,97.6%,56.4%,33.1%,74.4%
CCO/C=N/C1=C(C#N)C(c2ccc(OC)cc2)c2sc3c(F)cccc3c2O1 (configuration not stated),,7.69% (active),-8.92% (active),24%,24.7%,-22.9% (active),12.2%,32.2%,60.4%,33.3%,49.4%,39.6%,38.1%,51.8%,48.1%,25.2%,21.7%,12.2%,24.5%,33.3%
O=C(Cc1ccccc1)Nc1nc(O)c(/C=C2\C(=O)C=Cc3ccccc32)s1,,111%,95.5%,92.3%,101%,103%,94.6%,97.6%,114%,110%,95.6%,101%,78.2%,,101%,85.3%,66.8%,114%,101%,92.4%
CN[C@]12CC3(C=CC(=O)C=C3)O[C@@]1(Cc1ccc(OC)cc1)N(C)C(=O)N2,,7.83% (active),37.8%,64.4%,10.9%,43%,-43% (active),-50% (active),18.1%,,96%,4.44% (active),48.7%,24.1%,-86.3% (active),16%,97%,6.3% (active),28%,27.6%
CCOc1nc(-c2ccccc2)cc2c(O)c(C(=O)NN)[nH]c(=O)c12,,114%,86.4%,106%,106%,105%,106%,101%,99.8%,83.7%,108%,109%,88.6%,,107%,109%,115%,103%,113%,83%
COC(=O)c1n[nH]c2ccc3nc(-c4cn[nH]c4C(F)(F)F)c4c(c3c12)CCCC4,,25.7%,28.8%,68.7%,41.7%,40.4%,21.6%,21.7%,25.5%,11.9%,64%,47.7%,29%,19.4%,39%,15.3%,5.79% (active),42.8%,50.4%,
CN1C(=O)/C(=C/c2ccc(C(=O)Nc3ncc(Cc4ccc(Cl)cc4)s3)cc2)SC1=S,,20.2%,52.1%,69.3%,61.7%,26.2%,21.4%,18%,60.2%,,52.6%,68.1%,46.7%,57.7%,29.2%,21.2%,39.9%,55.5%,46.8%,55.1%
COc1cccc([C@H]2c3[nH]c4ccccc4c3C[C@H]3C(=O)N(CCCCCCC(=O)NO)CC(=O)N23)c1,,56.7%,7.84% (active),68.4%,61.5%,49.8%,36.8%,49.4%,43%,60.1%,82.6%,62.8%,62.5%,87.6%,69.1%,75.1%,75.6%,14%,18.5%,
C#CCOc1cccc(Nc2ncnc3c(NC(=O)C=C)cccc23)c1,,5.3% (active),23%,28.1%,24.7%,8.31% (active),17.4%,8% (active),52.1%,8.09% (active),55.7%,0.801% (active),25.8%,-6.1% (active),23.8%,25.7%,32%,2.68% (active),4.11% (active),23.8%
O=C1c2cccnc2C(=O)c2c1c(C(=O)NCCCN1CCCCC1)c1ccccn21,,-1.92% (active),-95.3% (active),-72.8% (active),-48.4% (active),-99.5% (active),-61.4% (active),-71.4% (active),13.8%,-40.3% (active),-100% (active),-65.1% (active),-34.5% (active),-1.12% (active),-45.2% (active),-14.6% (active),-78.1% (active),-25.6% (active),-43.9% (active),-18% (active)
CN1CCN(c2ccc(C(=O)Nc3cccc(C#Cc4cccc5[nH]nc(N)c45)c3)cc2C(F)(F)F)CC1,,-35.9% (active),-38.2% (active),-78.4% (active),-69.1% (active),-27.8% (active),-79.2% (active),-93.8% (active),-66.4% (active),27.7%,17.1%,3.37% (active),-62% (active),-30.2% (active),-46.2% (active),-96.2% (active),5.93% (active),-25.3% (active),-56.3% (active),-75.4% (active)
CCc1n(Cc2ccc3ccccc3c2)cc[n+]1Cc1ccc2ccccc2c1,,-32.2% (active),-5.96% (active),5.41% (active),4.23% (active),-93.3% (active),-43.1% (active),1.9% (active),2.03% (active),-55.2% (active),11.9%,6.37% (active),80.6%,-10.3% (active),72.3%,84.5%,21.8%,,10.6%,2.65% (active)
O=c1oc2ccccc2cc1C1=NN=C(SCc2ccccc2)SC1,,105%,85.7%,103%,92.2%,100%,101%,99.7%,109%,116%,101%,103%,73.7%,108%,96.9%,87.4%,119%,95.3%,97%,94%
